# Screens as filed in PubChem BioAssay.
# In the library only some 4.1% were active in any assay of this set; here they are far more common.
# A1 inh = caspase 3/7 activation in MEF A1-2A-BIM cells, primary screen, A1 inhibitor project, cell-based, luminescence, HTS; caspase activation, % (concentration not given with the values); Caspase-Glo 3/7 luminescence, 3 h; percent of clofoctol response, vehicle zero; 0.066% of 330,000 active;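 active = over half of replicate activation scores above 10%, or exactly half above 10 with the replicate mean above 10; inconclusive = replicate mean below 10 yet half the replicates above 10; inactive = over half of replicates below 10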
# CSC inhib = cancer stem cell viability inhibitors, primary screen, luminescence; cancer stem cell-like cells viability; inhibition, % at 7.5 µM; 1.1% of 300,000 active; in the data active = inhibition above about 75%; inconclusive = no clear call, values can overlap the other calls; tested in HMLE shEcad cells
# aSyn 5UTR inh = MLPCN primary screen, SNCA 5' untranslated region. alpha-synuclein 5'UTR reporter, inhibitor activity. inhibition, % (tested at 7.5 µM). 0.82% of 300,000 active. AID 1813, 2009; in the data active = inhibition above about 60%; inconclusive = no clear call, values can overlap the other calls;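 also: H4 neuroglioblastoma cells stably carrying SNCA 5'UTR luciferase fusion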
# Mdm2 MdmX PPI = inhibitors of human Mdm2-MdmX association, primary screen, cell-based, luminescence, split luciferase, SaOS-2, uHTS; SaOS-2 split-luciferase Mdm2/MdmX complementation; Protein Mdm4 (Homo sapiens) + E3 ubiquitin-protein ligase Mdm2 (Homo sapiens), …; inhibition, % at 8 µM; 3% of 330,000 active;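 active = inhibition of at least 50% at 8 µM in the primary screen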
# Beta cell apopt = inhibitors of cytokine-induced beta cell apoptosis, primary screen, luminescence; INS-1E cytokine-induced death, ATP luminescence, 48 h; percent of positive-control rescue, neutral wells zero; protection from apoptosis, % (concentration not given with the values); 0.8% of 300,000 active; AID 435005, 2010;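 active = Every replicate reaches about 75%, or at least half do and their mean reaches it too, limit read from the data; inconclusive = At least half of replicates reach the limit but their mean does not; inactive = Under half of replicates reach the limit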;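 also: higher means more ATP so stronger rescue from cytokine killing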
# Mdm2-MdmX conf = Mdm2-MdmX complex disruptors, retested hits, confirmation, luminescence, single concentration; shares compounds with Mdm2 MdmX PPI; Mdm2-MdmX binding, luminescent assay; inhibition, % at 8 µM; 55% of 10,000 active; in the data active = inhibition above about 40%
# Full FLuc ctr = full-length luciferase signal inhibition, confirmation, counter-screen for Mdm2/MdmX interaction inhibitor project, cell-based, single concentration, SaOS-2; shares compounds with Mdm2 MdmX PPI; SaOS-2 full-length luciferase counterscreen, luminescence; inhibition, % at 8 µM; 77% of 6,200 active; AID 504607, 2011;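 active = mean inhibition at 8 µM reaching about 37%, which flags the compound as non-specific, limit read from the data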;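 also: p53-null SaOS-2 cells with luciferase driven by a doxycycline-inducible promoter; compound on cells about two nights before reading with doxycycline added after day one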
# Hits are given with their value; n = inactive; u = inconclusive; x = no result shown.
SMILES,A1 inh,CSC inhib,aSyn 5UTR inh,Mdm2 MdmX PPI,Beta cell apopt,Mdm2-MdmX conf,Full FLuc ctr
O=C(NCCC(NS(=O)(=O)OCC(Cl)(Cl)Cl)c1ccccc1)C(F)(F)F (centres undefined),n,n,n,n,n,x,x
O=C(/C=C/Nc1ccccc1)c1ccccc1,n,x,n,n,n,x,x
C[C@H](NC(=O)c1[nH]cnc1C(=O)Nc1ccc(Cl)cc1)c1ccccc1,n,n,x,61,n,n,68
Cc1cc(C)cc(S(=O)(=O)Cc2noc(C(=O)NCc3ccccc3)c2C(=O)NCc2ccccc2)c1,n,x,x,n,n,x,x
CSc1ccc(C2C(C(=O)c3ccco3)=C(O)C(=O)N2c2nnc(SC)s2)cc1 (centres undefined),n,n,n,n,n,x,x
CC1(C)CC(=O)C2=C(C1)NC1=C(C(=O)c3ccccc31)C2c1ccc(Cl)cc1 (centres undefined),n,n,n,58,n,n,x
CN1c2ccccc2C(C)(C)C12C=Nc1c(cc(N3CCOCC3)c3ccccc13)O2 (centres undefined),x,x,n,59,x,n,x
Cc1ccc(-n2c(C)cc(/C=C3\SC(=O)NC3=O)c2C)cc1,n,n,n,n,n,x,x
COc1ccc2cc3c(N)nn(C(=O)c4cccc(F)c4)c3nc2c1,n,n,n,71,n,81,43
Cc1ccc(/C=N/Nc2cccc(C(=O)O)c2)s1,n,x,n,n,x,x,x
CCOC(=O)c1ccc(Nc2sc(C(=O)c3cccc([N+](=O)[O-])c3)c(N)c2C#N)cc1,n,n,n,75,n,74,44
CCOc1cc(/C=N/Nc2cc(C)nc(-n3nc(C)cc3C)n2)ccc1O,8.6,n,68.3,73.5,98.5,n,n
CCCC(C)NC(=O)COC(=O)c1cccc(NS(C)(=O)=O)c1 (centres undefined),n,n,n,n,n,x,x
O=C(N/N=C/c1cc(Br)ccc1O)c1cccc(N2CCCC2=O)c1,n,n,68,54,n,65,n
COc1ccccc1-c1cc(C(F)(F)F)nc(N2CCCC2)n1,n,n,n,n,n,x,x
COc1cccc(CN(C)C(=O)c2cc(-c3cccs3)nc3ccccc23)c1,n,n,n,58,n,43,61
COc1ccc(-c2c/c(=N\c3nc(-c4ccccc4)c(C)s3)c3ccccc3o2)cc1O,n,80,75,84,n,57,95
CCOC(=O)c1c(CSC(=N)N)n(-c2ccc(C)cc2)c2cc(Br)c(OC(C)=O)cc12,n,114,n,92,n,n,x
CCn1c(-c2ccc(C)cc2)nn(CC(=O)NCCc2ccccc2)c1=S,n,n,n,51.3,126.6,54.9,n
N=c1c(S(=O)(=O)c2ccc(Cl)cc2)cc2c(=O)n3ccccc3nc2n1C1CCCC1,n,n,n,n,n,x,x
COc1ccccc1C(=O)Nc1ccc2c(c1)CCCN2C(=O)c1ccccc1,n,n,n,n,n,x,x
Cc1cccc(OCc2n(CC(=O)OC3CC(C)CCC3C(C)C)c3ccccc3[n+]2C)c1 (centres undefined),n,103,u,94,106,96,56
COc1ccc(C(C(=O)NCc2ccc(F)cc2)N(C(=O)c2csnn2)C2CC2)cc1 (centres undefined),n,n,n,n,n,x,x
COc1cc(-c2cc(C(=O)N(C)Cc3ccccc3)c3ccccc3n2)cc(OC)c1OC,n,n,n,62,n,46,76
N#C/C(=C(/O)c1ccccc1F)c1nc2cc(C(F)(F)F)ccc2s1,n,n,x,n,n,x,x
SMILES,A1 inh,CSC inhib,aSyn 5UTR inh,Mdm2 MdmX PPI,Beta cell apopt,Mdm2-MdmX conf,Full FLuc ctr
COc1ccc(C(=O)/C=C/c2ccc(OC)c(Cn3nnc4ccccc43)c2)cc1,n,76.9,n,62.5,n,43.0,67.8
CCNc1nc(NCC)n2c(SC(C(=O)Nc3cc(Cl)cc(Cl)c3)c3ccccc3)nnc2n1 (centres undefined),n,u,n,95,n,n,x
COc1ccc(NC(=O)C2CCCN2C(=O)NC2CCCCC2)cc1 (centres undefined),n,n,n,n,n,x,x
C/C(=N\NC(=O)Cc1ccc(Cl)cc1)c1ccccc1O,n,n,n,57,n,44,43
CCC1CCCCN1CCCNC(=O)c1cn(CC)c2ccc(S(=O)(=O)N(C)C3CCCCC3)cc2c1=O (centres undefined),n,n,n,n,n,x,x
COC(=O)c1ccc(C(=O)Nc2cc(Cl)ccc2Cl)cc1NC(=O)c1ccc(N(C)C)cc1,n,n,n,70.0,n,n,x
CCOc1ccc(S(=O)(=O)NCc2ccc3c(c2)OCO3)cc1C(=O)O,n,n,n,n,n,x,x
CCc1cccc(N(C)C(N)=Nc2cccc3ccccc23)c1,n,n,n,53,n,n,x
COc1cccc(Nc2nc(NCCO)c3ccccc3n2)c1,n,n,n,65.4,n,62.0,n
CCn1c(=S)sc2c(=O)n(CC(=O)Nc3ccccc3C(F)(F)F)c(C)nc21,n,n,n,52.6,n,n,x
COc1cc(CNc2ccc(N3CCCCC3)cc2)ccc1OCC(=O)NC(C)(C)C,n,n,n,n,n,x,x
O=[N+]([O-])c1ccc(C(O)CSC(=S)N2CCCCC2)cc1 (centres undefined),n,n,n,n,n,x,x
CCOc1ccc(CN2CCN(CC(O)Cn3c4ccccc4c4ccccc43)CC2)cc1 (centres undefined),n,n,n,89.1,n,72.2,n
O=C(NCCC1=CCCCC1)c1ccc(=O)oc1,n,n,n,n,n,x,x
FC(F)(F)c1ccc(C2[C@H]3CN(Cc4ccc(-c5ccccc5)cc4)[C@H](c4ccccc4)C34CC2(c2cccnc2)C4)cc1 (some centres undefined),n,n,n,54,n,n,58
C/C(=N/NC(=O)c1cccs1)c1ccc(NC(=O)COc2ccc(Cl)cc2Cl)cc1,n,n,n,75,n,n,x
Cc1cc(C)n(-c2nnc(C)n2/N=C/c2ccco2)n1,n,n,n,n,n,x,x
CCC1(c2ccc(F)cc2)NC(=O)N(CC(=O)c2cc(C)n(C3CC3)c2C)C1=O (centres undefined),n,n,n,n,n,x,x
